Results: PubChem BioAssay (EPA / NIEHS)
Several values for one entry are separate records, joined by “and”; a condition that tells them apart may be missing. Equal entries are not always repeated. Where a structure was tested more than once in an assay, its records may differ in their call. Activity calls are given as the source filed them. Rule for the calls: active = hit-call score of the fitted dose curve at least 0.9, where 1 is the maximum; inactive = score below 0.9.

Experiments:
[1] = read-out: Interleukin-8 (IL8), CXCL8 (gene 3576); assay: BSK_MyoF_IL8: BioMAP Diversity Plus: MyoF Assay for Interleukin-8 (IL8) Biomarker Activity (AID 2284261); settings: primary human lung fibroblasts
Procedure, shortened: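 Human lung fibroblast (MyoF system) cultures dosed for 24 h, then IL-8 measured by ELISA. Response taken relative to DMSO; parallel SRB total-protein staining for cytotoxicity.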

[2] = read-out: Matrix Metallopeptidase 1 (MMP1), MMP1 (gene 4312); assay: BSK_MyoF_MMP1: BioMAP Diversity Plus: MyoF Assay for Matrix Metallopeptidase 1 (MMP1) Biomarker Activity (AID 2284268); settings: primary human lung fibroblasts
Procedure, shortened: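 Human lung fibroblast primary cells; MMP1 measured by ELISA 24 h after dosing, fitted in the positive direction relative to DMSO. Parallel SRB staining (0.1%, after 10% TCA fixation, 560 nm) assesses overt cytotoxicity.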

[3] = read-out: TIMP metallopeptidase inhibitor 1 (TIMP1), TIMP1 (gene 7076); assay: BSK_MyoF_TIMP1: BioMAP Diversity Plus: MyoF Assay for TIMP metallopeptidase inhibitor 1 (TIMP1) Biomarker Activity (AID 2284269); settings: primary human lung fibroblasts
Procedure, shortened: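 Fibroblasts from human lung are dosed with chemical, cultured 24 h, and assayed for TIMP-1 by ELISA. Increases over the DMSO baseline are scored, with SRB total-protein staining run in parallel for cytotoxicity.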

[4] = read-out: Intercellular Adhesion Molecule 1 (ICAM1), ICAM1 (gene 3383); assay: BSK_BE3C_ICAM1: BioMAP Diversity Plus: BE3C Assay for Intercellular Adhesion Molecule 1 (ICAM1) Biomarker Activity (AID 2284278); settings: primary human bronchial epithelial cells
Procedure, shortened: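 ELISA read-out of ICAM-1 on human lung bronchial epithelial primary cells, 24 h post-dosing; positive-direction curve fit, DMSO = baseline. SRB total-protein staining of parallel cultures flagged overt cytotoxicity.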

[5] = read-out: Interleukin-8 (IL8), CXCL8 (gene 3576); assay: BSK_BE3C_IL8: BioMAP Diversity Plus: BE3C Assay for Interleukin-8 (IL8) Biomarker Activity (AID 2284280); settings: primary human bronchial epithelial cells
Procedure, shortened: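 Measured at 24 h after treatment, IL-8 from human primary bronchial epithelial cells is determined by ELISA, and the response is modelled as increasing relative to DMSO negative control.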

[6] = read-out: Epidermal growth factor receptor (EGFR), EGFR (gene 1956); assay: BSK_BE3C_EGFR: BioMAP Diversity Plus: BE3C Assay for Epidermal growth factor receptor (EGFR) Biomarker Activity (AID 2284281); settings: primary human bronchial epithelial cells
Procedure, shortened: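 Measured 24 h after dosing in primary human bronchial epithelial cultures, EGFR was read by ELISA; gain of signal over DMSO control defined activity.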

[7] = read-out: Matrix Metallopeptidase 9 (MMP9), MMP9 (gene 4318); assay: BSK_BE3C_MMP9: BioMAP Diversity Plus: BE3C Assay for Matrix Metallopeptidase 9 (MMP9) Biomarker Activity (AID 2284283); settings: primary human bronchial epithelial cells
Procedure, shortened: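 Human primary bronchial epithelial cells exposed 24 h to compound. MMP9 quantified by ELISA. SRB total-protein staining of parallel cultures assesses cytotoxicity. Positive-direction fit relative to DMSO.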

[8] = read-out: Plasminogen activator inhibitor-1 (PAI1), SERPINE1 (gene 5054); assay: BSK_CASM3C_PAI1: BioMAP Diversity Plus: CASM3C Assay for Plasminogen activator inhibitor-1 (PAI1) Biomarker Activity (AID 2284284); settings: primary human coronary artery smooth muscle cells;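 note: PAI-1 protein level measured by ELISA 24 h after dosing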
[9] = read-out: Monocyte Chemoattractant Protein-1 (MCP1), CCL2 (gene 6347); assay: BSK_hDFCGF_MCP1: BioMAP Diversity Plus: hDFCGF Assay for Monocyte Chemoattractant Protein-1 (MCP1) Biomarker Activity (AID 2284285); settings: primary human foreskin fibroblasts
Procedure, shortened: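 MCP-1 ELISA readout was taken 24 hours after dosing primary human dermal fibroblasts in the hDFCGF system, with DMSO as baseline. Parallel sulforhodamine B staining of total protein tracked overt cytotoxicity.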

Measured: AC50

Oc1cc2ccccc2cc1O
inactive: [1] | [2] | [3]

CC[N+](CC)(CC)Cc1ccccc1
inactive: [1] | [2] | [3]

COCN(COC)c1nc(N(COC)COC)nc(N(COC)COC)n1
inactive: [1] | [2] | [3]

Oc1c(Cl)cc(Cl)cc1Sc1cc(Cl)cc(Cl)c1O
active: [4] 5.56 µM and 6.58 µM | [5] 11.7 µM and 11.1 µM | [6] 4.89 µM and 4.9 µM | [7] 2.09 µM and 1.25 µM | [8] 18.3 µM | [9] 2.54 µM and 3.14 µM
inactive: [8]

O=C1NS(=O)(=O)c2ccccc21
not listed: [1] | [2] | [3]
inactive: all other assays above

Cc1cccc2c1ccc1ccccc12
inactive: [1] | [2] | [3]

NC(=NCCCCCCN=C(N)/N=C(\N)Nc1ccc(Cl)cc1)/N=C(\N)Nc1ccc(Cl)cc1
active: [1] 5.05 µM | [2] 9 µM | [3] 4.84 µM

COc1cccc(O)c1
inactive: [1] | [2] | [3]

C[C@]12CC[C@@H]3c4ccc(O)cc4CC[C@H]3[C@@H]1C[C@@H](O)[C@@H]2O
inactive: [1] | [2] | [3]

CCOC(=O)CN[C@@H](C(=O)N1CC[C@H]1C(=O)NCc1ccc(/C(N)=N/O)cc1)C1CCCCC1
inactive: [1] | [2] | [3]

C=COC(=O)C(C)(C)CCCCCC
inactive: [1] | [2] | [3]

OCCN1CN(CCO)CN(CCO)C1
inactive: [1] | [2] | [3]

Clc1ccc(Nc2nnc(Cc3ccncc3)c3ccccc23)cc1
inactive: [1] | [2] | [3]

COc1cc(OC)nc(NC(=O)NS(=O)(=O)Nc2ccccc2C(=O)N(C)C)n1
inactive: [1] | [2] | [3]

C=CC(C)(CCC=C(C)C)OC(C)=O (stereo not drawn)
inactive: [1] | [2] | [3]

C=CC(=C)CC/C=C(\C)CCC=C(C)C
inactive: [1] | [2] | [3]

CCCCCCCCCCCCCCCCCC[N+](C)(C)Cc1ccccc1
active: [1] 5.06 µM | [3] 4.88 µM
inactive: [2]

CCCCCCCCCCCC
inactive: [5] | [6] | [8]
active: [4] 7.01 µM and 6.7 µM | [5] 9.52 µM | [6] 5.07 µM | [7] 9.27 µM and 9.14 µM | [9] 11.1 µM and 7.93 µM

O=C1c2ccc(O)c(O)c2C(=O)c2c(O)ccc(O)c21
inactive: [1] | [2] | [3]

Oc1ccc(Cc2ccccc2O)cc1
not listed: [1] | [2] | [3]
inactive: all other assays above

CN(C)c1ccc(C(=C2C=CC(=[N+](C)C)C=C2)c2ccccc2)cc1
inactive: [2]
active: [1] 2.76 µM | [3] 0.697 µM
